The full data set covers some 7,900 targets. This sample favours those with a hit. About 0.6% of all pairs of compound and target were hits. Unmarked numbers belong to inactive results.
Legend:
Assay in all cases: log2 fold change, soluble protein after heating vs DMSO (PISA); higher = thermal stabilisation; K562 cells, 10 uM, 30 min; active = over 0.2 and 3.5 SD of the protein, either way, in both replicates (recomputed)
[1] = compound: NC(=O)Nc1cc(-c2cccc(F)c2)sc1C(=O)N[C@H]1CCCNC1
Method in brief: (§1)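 K562 cells at 2×10^6 cells/mL were given 10 μM compound for 30 min. Aliquots then went through 3 min of heating across 48°C-58°C, were pooled, and were extracted in PBS with 0.5% NP-40 at 4°C, and the supernatant after 21,000xg for 90 min was quantified by TMTpro 16plex LC-MS/MS with channel sums equalised. Thermal stability relative to control samples, from duplicates, is given as log2 fold change.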

[2] = compound: NC(=O)c1cnc(N[C@@H]2CCCC[C@@H]2N)nc1Nc1cccc(-n2nccn2)c1
Method in brief: as §1

[3] = compound: NC1(c2ccc(-c3nc4ccn5c(=O)[nH]nc5c4cc3-c3ccccc3)cc2)CCC1
Method in brief: as §1

[4] = compound: NCC(=O)Nc1ccc(-n2nc(C(F)(F)F)cc2-c2ccc3c(ccc4ccccc43)c2)cc1
Method in brief: as §1

entinostat = compound: Nc1ccccc1NC(=O)c1ccc(CNC(=O)OCc2cccnc2)cc1 [entinostat]
Method in brief: as §1

vorinostat = compound: O=C(CCCCCCC(=O)Nc1ccccc1)NO [vorinostat]
Method in brief: as §1

citarinostat = compound: O=C(CCCCCCNC(=O)c1cnc(N(c2ccccc2)c2ccccc2Cl)nc1)NO [citarinostat]
Method in brief: as §1

silmitasertib = compound: O=C(O)c1ccc2c(c1)nc(Nc1cccc(Cl)c1)c1ccncc12 [silmitasertib]
Method in brief: as §1

[5] = compound: O=C1NC(=O)C(c2cnc3ccccn23)=C1c1cn2c3c(cc(F)cc13)CN(C(=O)N1CCCCC1)CC2
Method in brief: as §1

[6] = compound: c1cc(OCCN2CCCCC2)cc(-c2n[nH]c3ccc(-c4nnc[nH]4)cc23)c1
Method in brief: as §1

entospletinib = compound: c1cn2cc(-c3ccc4cn[nH]c4c3)nc(Nc3ccc(N4CCOCC4)cc3)c2n1 [entospletinib]
Method in brief: as §1

UniProt Q8NDZ6, sequence (Q8NDZ6 whole entry, looked up): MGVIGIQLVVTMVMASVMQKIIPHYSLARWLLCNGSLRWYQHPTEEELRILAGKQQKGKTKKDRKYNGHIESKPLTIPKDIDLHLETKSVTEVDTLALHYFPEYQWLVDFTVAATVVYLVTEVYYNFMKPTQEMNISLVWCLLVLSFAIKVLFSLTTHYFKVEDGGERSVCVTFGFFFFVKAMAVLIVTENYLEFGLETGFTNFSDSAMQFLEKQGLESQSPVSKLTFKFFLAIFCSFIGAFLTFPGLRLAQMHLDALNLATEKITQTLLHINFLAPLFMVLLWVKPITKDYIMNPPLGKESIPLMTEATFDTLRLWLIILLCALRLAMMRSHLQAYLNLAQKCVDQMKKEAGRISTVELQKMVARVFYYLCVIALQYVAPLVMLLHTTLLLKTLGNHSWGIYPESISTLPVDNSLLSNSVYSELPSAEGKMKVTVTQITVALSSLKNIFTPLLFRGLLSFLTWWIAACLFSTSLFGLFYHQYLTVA
UniProt Q92890, sequence (Q92890 whole entry, looked up): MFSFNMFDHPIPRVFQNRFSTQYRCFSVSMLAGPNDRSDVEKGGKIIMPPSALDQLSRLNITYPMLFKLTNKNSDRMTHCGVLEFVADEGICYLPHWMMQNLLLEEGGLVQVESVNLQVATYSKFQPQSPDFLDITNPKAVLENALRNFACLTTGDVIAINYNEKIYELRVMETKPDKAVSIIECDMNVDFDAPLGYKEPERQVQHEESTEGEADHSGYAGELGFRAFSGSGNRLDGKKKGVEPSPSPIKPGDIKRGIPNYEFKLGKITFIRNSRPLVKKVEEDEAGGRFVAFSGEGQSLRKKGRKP
UniProt Q9BZI7, sequence (Q9BZI7 whole entry, looked up): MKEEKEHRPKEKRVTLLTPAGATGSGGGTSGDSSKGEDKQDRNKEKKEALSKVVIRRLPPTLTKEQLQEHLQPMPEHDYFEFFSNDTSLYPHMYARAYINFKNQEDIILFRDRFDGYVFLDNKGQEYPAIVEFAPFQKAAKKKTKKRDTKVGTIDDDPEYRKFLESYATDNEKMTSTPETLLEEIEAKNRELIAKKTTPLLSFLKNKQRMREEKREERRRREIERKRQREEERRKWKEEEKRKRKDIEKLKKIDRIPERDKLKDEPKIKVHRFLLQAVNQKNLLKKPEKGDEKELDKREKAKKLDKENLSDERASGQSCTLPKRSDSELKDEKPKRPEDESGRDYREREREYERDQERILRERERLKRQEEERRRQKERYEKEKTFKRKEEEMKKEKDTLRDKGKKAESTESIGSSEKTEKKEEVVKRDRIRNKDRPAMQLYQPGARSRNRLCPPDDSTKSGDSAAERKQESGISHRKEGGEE
UniProt Q5R3I4, sequence (Q5R3I4 whole entry, looked up): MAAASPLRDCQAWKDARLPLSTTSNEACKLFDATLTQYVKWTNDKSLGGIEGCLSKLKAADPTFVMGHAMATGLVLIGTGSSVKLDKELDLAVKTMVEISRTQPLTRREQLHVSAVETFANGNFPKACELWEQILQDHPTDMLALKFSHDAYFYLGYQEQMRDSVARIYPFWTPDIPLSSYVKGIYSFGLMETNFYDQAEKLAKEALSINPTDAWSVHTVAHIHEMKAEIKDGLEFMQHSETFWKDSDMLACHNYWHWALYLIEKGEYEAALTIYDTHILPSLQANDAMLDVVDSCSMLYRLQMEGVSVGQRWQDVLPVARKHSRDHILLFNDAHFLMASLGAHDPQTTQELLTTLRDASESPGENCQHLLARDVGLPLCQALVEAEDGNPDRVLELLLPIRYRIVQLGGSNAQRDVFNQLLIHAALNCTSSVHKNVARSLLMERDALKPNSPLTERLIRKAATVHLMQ
UniProt Q9UHP3, sequence (Q9UHP3 whole entry, looked up): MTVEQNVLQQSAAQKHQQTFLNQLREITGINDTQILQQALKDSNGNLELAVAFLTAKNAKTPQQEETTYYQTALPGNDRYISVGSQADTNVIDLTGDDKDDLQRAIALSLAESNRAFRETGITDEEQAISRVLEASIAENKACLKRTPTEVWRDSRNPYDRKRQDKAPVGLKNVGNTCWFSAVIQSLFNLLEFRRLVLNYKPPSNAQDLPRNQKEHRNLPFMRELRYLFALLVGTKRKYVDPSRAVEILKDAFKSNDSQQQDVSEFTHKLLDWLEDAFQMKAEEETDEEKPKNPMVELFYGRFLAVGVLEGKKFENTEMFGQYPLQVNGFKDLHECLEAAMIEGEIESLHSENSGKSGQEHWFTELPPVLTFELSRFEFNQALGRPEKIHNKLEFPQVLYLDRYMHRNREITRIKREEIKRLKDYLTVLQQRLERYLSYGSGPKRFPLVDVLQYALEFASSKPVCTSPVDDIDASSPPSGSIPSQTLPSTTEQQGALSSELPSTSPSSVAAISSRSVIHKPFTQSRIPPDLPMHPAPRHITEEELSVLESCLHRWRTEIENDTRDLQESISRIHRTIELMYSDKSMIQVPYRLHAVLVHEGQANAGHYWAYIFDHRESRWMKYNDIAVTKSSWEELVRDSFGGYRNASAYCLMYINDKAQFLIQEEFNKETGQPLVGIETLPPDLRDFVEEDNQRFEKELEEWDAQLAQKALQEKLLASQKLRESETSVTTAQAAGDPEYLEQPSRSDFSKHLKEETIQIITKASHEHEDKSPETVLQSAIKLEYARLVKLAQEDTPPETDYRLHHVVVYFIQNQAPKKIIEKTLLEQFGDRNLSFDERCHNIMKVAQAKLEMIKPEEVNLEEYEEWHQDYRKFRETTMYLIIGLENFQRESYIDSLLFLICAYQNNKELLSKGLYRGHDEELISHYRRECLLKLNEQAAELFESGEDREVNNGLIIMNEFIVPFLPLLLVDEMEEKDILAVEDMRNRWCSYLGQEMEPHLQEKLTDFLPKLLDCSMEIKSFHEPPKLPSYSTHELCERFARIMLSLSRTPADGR
UniProt Q9H4I3, sequence (Q9H4I3 whole entry, looked up): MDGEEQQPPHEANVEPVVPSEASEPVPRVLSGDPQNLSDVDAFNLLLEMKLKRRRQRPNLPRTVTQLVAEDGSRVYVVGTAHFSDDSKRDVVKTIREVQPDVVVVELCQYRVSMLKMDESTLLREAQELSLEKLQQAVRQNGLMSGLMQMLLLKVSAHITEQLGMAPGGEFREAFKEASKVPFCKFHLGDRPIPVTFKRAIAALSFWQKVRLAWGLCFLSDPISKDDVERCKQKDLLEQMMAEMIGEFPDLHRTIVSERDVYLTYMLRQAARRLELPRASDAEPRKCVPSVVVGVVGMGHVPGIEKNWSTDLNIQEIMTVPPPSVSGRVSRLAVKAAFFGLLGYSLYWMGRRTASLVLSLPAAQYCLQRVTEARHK
UniProt Q6NUQ4, sequence (Q6NUQ4 whole entry, looked up): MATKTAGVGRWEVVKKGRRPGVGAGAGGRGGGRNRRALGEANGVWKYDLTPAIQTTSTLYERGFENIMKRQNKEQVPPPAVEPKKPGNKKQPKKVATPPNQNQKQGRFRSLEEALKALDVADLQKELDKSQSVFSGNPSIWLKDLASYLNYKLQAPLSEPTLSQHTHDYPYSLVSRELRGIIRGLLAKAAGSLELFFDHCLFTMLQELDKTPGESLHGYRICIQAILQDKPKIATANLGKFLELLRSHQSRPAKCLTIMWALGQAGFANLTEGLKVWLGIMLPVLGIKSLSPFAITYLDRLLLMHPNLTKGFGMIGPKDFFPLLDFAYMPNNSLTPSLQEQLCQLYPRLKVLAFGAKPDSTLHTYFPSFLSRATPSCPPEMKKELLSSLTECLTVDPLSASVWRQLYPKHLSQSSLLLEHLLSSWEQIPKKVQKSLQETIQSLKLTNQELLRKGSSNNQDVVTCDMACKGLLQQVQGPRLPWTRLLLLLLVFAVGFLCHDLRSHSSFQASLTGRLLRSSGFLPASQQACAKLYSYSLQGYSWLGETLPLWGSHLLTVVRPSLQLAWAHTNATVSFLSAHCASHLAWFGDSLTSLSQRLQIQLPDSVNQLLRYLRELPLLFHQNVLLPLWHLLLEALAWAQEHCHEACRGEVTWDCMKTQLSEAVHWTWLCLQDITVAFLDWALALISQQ
UniProt Q9UDW1, sequence (Q9UDW1 whole entry, looked up): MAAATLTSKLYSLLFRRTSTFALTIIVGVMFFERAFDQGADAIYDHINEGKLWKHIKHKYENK
UniProt O60701, sequence (O60701 whole entry, looked up): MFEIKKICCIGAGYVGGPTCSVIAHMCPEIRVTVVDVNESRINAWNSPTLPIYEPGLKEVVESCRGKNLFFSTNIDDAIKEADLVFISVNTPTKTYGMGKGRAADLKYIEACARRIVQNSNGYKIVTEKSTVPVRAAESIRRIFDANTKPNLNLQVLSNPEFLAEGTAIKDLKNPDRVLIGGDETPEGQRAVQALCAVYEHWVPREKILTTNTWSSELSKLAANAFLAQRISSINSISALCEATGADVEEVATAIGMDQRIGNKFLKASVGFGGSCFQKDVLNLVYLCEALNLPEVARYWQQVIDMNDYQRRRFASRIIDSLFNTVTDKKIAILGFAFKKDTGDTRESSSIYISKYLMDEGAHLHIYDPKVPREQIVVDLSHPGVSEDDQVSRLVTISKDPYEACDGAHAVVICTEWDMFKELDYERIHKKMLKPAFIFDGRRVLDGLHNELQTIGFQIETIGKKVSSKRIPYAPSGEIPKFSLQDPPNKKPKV
UniProt Q9Y385, sequence (Q9Y385 whole entry, looked up): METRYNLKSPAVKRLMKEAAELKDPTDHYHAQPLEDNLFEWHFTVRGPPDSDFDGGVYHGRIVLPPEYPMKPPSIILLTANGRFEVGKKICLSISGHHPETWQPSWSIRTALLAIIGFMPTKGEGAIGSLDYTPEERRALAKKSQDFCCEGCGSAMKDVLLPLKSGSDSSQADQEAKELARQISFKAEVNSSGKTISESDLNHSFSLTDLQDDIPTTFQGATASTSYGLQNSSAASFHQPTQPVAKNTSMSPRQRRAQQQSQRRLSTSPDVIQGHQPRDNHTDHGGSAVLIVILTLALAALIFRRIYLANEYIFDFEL
UniProt Q9UK41, sequence (Q9UK41 whole entry, looked up): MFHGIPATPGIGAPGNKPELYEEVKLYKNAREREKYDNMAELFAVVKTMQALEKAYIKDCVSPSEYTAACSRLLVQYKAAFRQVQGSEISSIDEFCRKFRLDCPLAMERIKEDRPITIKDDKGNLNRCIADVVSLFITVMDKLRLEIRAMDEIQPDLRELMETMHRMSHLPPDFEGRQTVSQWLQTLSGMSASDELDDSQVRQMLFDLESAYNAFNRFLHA

Target	log2 fold change [1]	log2 fold change [2]	log2 fold change [3]	log2 fold change [4]	log2 fold change (entinostat)	log2 fold change (vorinostat)	log2 fold change (citarinostat)	log2 fold change (silmitasertib)	log2 fold change [5]	log2 fold change [6]	log2 fold change (entospletinib)
TRIM4 (UniProt Q9C037)	-0.04	0.007	0.082	-0.294	0.03	-0.03	-0.006	0.042	-0.051	-0.049	0.089
UBA1 (UniProt P22314)	-0.044	-0.112	-0.275	-0.101	0.159	0.167	0.125	0.018	-0.013	-0.028	-0.025
TSEN2 (UniProt Q8NCE0)	0.212	-0.008	-0.126	-0.024	0.052	-0.003	0.005	0.197	-0.015	0.008	-0.041
TMEM41A (UniProt Q96HV5)	-0.005	-0.053	0.002	-0.066	-0.027	0.09	0.04	-0.015	-0.018	-0.059	0.042
WDR7 (UniProt Q9Y4E6)	-0.227	-0.017	0.104	-0.019	0.008	0.036	-0.125	0.032	0.119	-0.088	0.126
TMEM214 (UniProt Q6NUQ4)	-0.01	0.049	-0.003	0.022	0.003	0.047	-0.01	0.006	0.02	-0.022	-0.015
WASHC3 (UniProt Q9Y3C0)	-0.037	0.1	-0.271 (active)	-0.029	-0.011	-0.053	0.016	0.075	-0.054	-0.005	0.007
USP3 (UniProt Q9Y6I4)	0.039	0.016	-0.218	-0.115	-0.037	0.092	0.102	0.019	-0.066	-0.014	-0.003
WDR18 (UniProt Q9BV38)	0.013	-0.021	-0.043	0.054	0.019	0.025	0.018	0.013	-0.03	0.017	-0.061
VPS53 isoform 4 (UniProt Q5VIR6)	-0.036	-0.062	-0.105	-0.021	0.052	0.018	0.025	0.063	-0.066	-0.02	0.003
XPNPEP3 (UniProt Q9NQH7)	0.034	-0.007	-0.074	0	-0.024	-0.002	-0.007	-0.004	-0.02	-0.022	-0.025
TMEM184C (UniProt Q9NVA4)	-0.185	0.069	-0.401 (active)	-0.07	-0.218	0.08	-0.065	-0.004	-0.055	0.022	0.041
TMEM9 (UniProt Q9P0T7)	-0.008	0.047	-0.113	0.063	-0.026	-0.053	0.1	-0.044	-0.031	0.065	-0.05
WDR46 (UniProt O15213)	0.098	0.083	0.253	0.177	-0.027	-0.042	-0.139	0.173	0.257	-0.143	0.01
TPR (UniProt P12270)	0.09	-0.039	0.06	-0.032	-0.019	-0.084	0.008	0.3 (active)	0.085	0.005	0.067
WNK1 isoform 7 (UniProt Q9H4A3)	0.002	0.001	-0.037	-0.042	0.008	-0.05	0.009	-0.062	-0.01	-0.063	-0.005
UTP3 (UniProt Q9NQZ2)	0.093	0.074	0.286	0.087	-0.019	-0.06	-0.107	0.095	0.103	-0.41	-0.009
TMEM161B (UniProt Q8NDZ6)	-0.056	0.029	-0.017	-0.073	0.041	0.097	0.036	-0.011	0.003	-0.03	0.016
WDCP (UniProt Q9H6R7)	0.062	0.049	-0.011	-0.025	0.019	0.037	0.118	0.172	-0.033	-0.035	-0.024
VPS18 (UniProt Q9P253)	0.019	-0.13	-0.216	0.079	0.08	0.089	0.009	0.005	0.023	0.005	-0.07
TMEM208 (UniProt Q9BTX3)	0.038	-0.133	-0.28	-0.181	-0.01	0.187	0.036	0.048	0.02	-0.09	-0.062
XPO6 (UniProt Q96QU8)	0.068	-0.103	-0.154	-0.118	0.025	0.048	0.085	0.01	0.099	-0.038	-0.027
TMEM120A (UniProt Q9BXJ8)	0.229	0.089	0.058	0.091	0.002	0.1	0.252	-0.124	0.185	0.082	-0.404 (active)
UBE2Q1 (UniProt Q7Z7E8)	-0.01	-0.059	-0.084	-0.012	0.03	0.084	0.029	0.074	-0.035	-0.035	0.007
UBR2 (UniProt Q8IWV8)	-0.007	0.038	0.039	0.007	0.049	0.137	0.05	0.061	0.044	-0.14	0.029
TOM1L1 (UniProt O75674)	-0.086	0.102	0.008	0.018	-0.034	0.092	-0.074	0.021	0.008	-0.041	0.038
TTI1 (UniProt O43156)	-0.079	-0.093	-0.181	-0.022	0	0.142	0.028	0.062	0.057	-0.099	0.1
VPS28 (UniProt Q9UK41)	-0.059	-0.079	-0.177	-0.055	0.064	0.052	0.122	0.058	-0.001	-0.012	-0.039

Target	log2 fold change [1]	log2 fold change [2]	log2 fold change [3]	log2 fold change [4]	log2 fold change (entinostat)	log2 fold change (vorinostat)	log2 fold change (citarinostat)	log2 fold change (silmitasertib)	log2 fold change [5]	log2 fold change [6]	log2 fold change (entospletinib)
UBA52 (UniProt P62987)	0.067	0.158	0.366	0.178	0	0.029	-0.112	0.158	0.246	-0.216	0.159
U2AF1 isoform 2 (UniProt Q01081)	-0.174	-0.017	0.058	-0.096	-0.013	-0.021	0.039	-0.034	-0.039	-0.093	-0.052
VWA8 (UniProt A3KMH1)	-0.017	-0.024	-0.135	-0.016	0.008	0.096	0.048	-0.046	-0.071	-0.039	-0.03
UBE2J1 (UniProt Q9Y385)	0.031	-0.038	0.07	0.017	-0.077	-0.019	0.041	0.042	-0.375 (active)	-0.09	0
WDR41 (UniProt Q9HAD4)	0	-0.005	-0.173	-0.005	0.038	0.091	0.036	0.031	-0.11	-0.07	-0.019
TRMT10C (UniProt Q7L0Y3)	-0.055	-0.027	-0.137	-0.018	0.022	0	-0.018	-0.026	-0.075	0.035	-0.043
UHRF1BP1 (UniProt Q6BDS2)	-0.019	0.074	0.019	0.029	-0.058	0.004	-0.012	-0.043	-0.032	0.007	0.015
UFD1 isoform 1 (UniProt Q92890)	-0.001	-0.015	-0.03	-0.001	0.01	0.003	0.061	-0.014	0.014	0.034	-0.047
TRABD (UniProt Q9H4I3)	0.008	-0.006	0.1	0.157	-0.022	0.009	-0.014	0.188	0.055	-0.026	0.047
TP53BP1 isoform 2 (UniProt Q12888)	0.014	-0.056	-0.072	-0.008	0.018	0.031	0.074	0.117	-0.035	-0.029	0.087
USP7 (UniProt Q93009)	-0.039	-0.062	-0.263	-0.07	0.097	0.182	0.096	-0.028	-0.037	0.046	-0.019
TRAPPC13 isoform 5 (UniProt A5PLN9)	-0.01	-0.248	-0.269	-0.148	0.045	0.079	0.136	0.017	-0.016	-0.13	-0.022
TOMM20 (UniProt Q15388)	0.008	-0.034	-0.023	-0.131	0.01	0.031	-0.088	-0.006	-0.088	-0.01	0.069
TMEM189-UBE2V1 (UniProt I3L0A0)	0.06	-0.018	-0.063	-0.018	-0.097	0.005	0.046	-0.058	0.009	-0.016	-0.017
XIAP (UniProt P98170)	-0.004	-0.12	-0.113	-0.001	0.009	0.053	0.091	-0.029	-0.047	-0.106	-0.066
USP25 isoform 3 (UniProt Q9UHP3)	-0.038	-0.027	-0.071	-0.067	0.001	-0.019	-0.021	0.051	-0.03	0.011	0
WARS2 (UniProt Q9UGM6)	-0.082	-0.019	-0.101	-0.08	0.076	0.037	0.095	0.07	0.01	-0.023	-0.042
VDAC1 (UniProt P21796)	0.025	0	0.008	0.019	-0.002	-0.044	0.039	-0.015	-0.019	-0.009	-0.012
TTC38 (UniProt Q5R3I4)	0.038	0.113	-0.263	-0.09	0.111	0.459 (active)	-0.243	-0.156	0.042	0.313	-0.114
UBE2E3 (UniProt Q969T4)	-0.007	-0.052	-0.155	-0.106	0.051	0.103	0.063	-0.016	0.023	-0.007	-0.002
WASH2P (UniProt Q6VEQ5)	0.067	-0.088	-0.314 (active)	0.02	0.028	-0.016	0.029	0.06	0.092	-0.045	0.015
UQCR10 (UniProt Q9UDW1)	-0.053	-0.043	0.076	0.02	-0.003	0.187	0.045	-0.003	-0.067	-0.026	-0.002
UGDH (UniProt O60701)	-0.062	-0.124	-0.033	-0.095	0.064	-0.027	0.145	-0.102	-0.31 (active)	0	-0.033
UPF3B (UniProt Q9BZI7)	0.092	0.11	0.315	0.096	-0.079	0	-0.125	0.149	0.245	-0.278	0.098
VTA1 (UniProt Q9NP79)	-0.029	0.018	-0.185	-0.045	0.036	0.036	0.054	0.023	-0.076	0.009	-0.005
U2AF2 (UniProt P26368)	-0.125	-0.021	0.033	-0.051	-0.031	-0.129	-0.014	-0.049	0.113	-0.09	0.107
UTP4 (UniProt Q969X6)	0.049	0.033	0.075	0.05	-0.037	-0.051	-0.002	0.064	0.06	-0.03	-0.058

— the supplement of paper PMC10849652
